# Inconclusive results are not listed. Entries that show only a call come without a potency. Some structures have more than one record in an assay (separate samples or runs), and their calls can disagree. Values without a mark were called inactive. Active and inactive are the calls of the source. Unless noted, calls come from the whole dose curve; as a rule, active = well fitted inhibition curve with a large enough effect; inconclusive = small, poorly fitted or top-dose-only effect; inactive = flat fitted curve, though single readings scatter.
# Assays:
# 3D7 = assay: qHTS profiling for inhibitors of Plasmodium falciparum proliferation (AID 504749); note: nearly all actives have a fitted effect of over 60% in size; note: potency is the fitted concentration of half-maximal effect; conditions: P. falciparum in erythrocytes, SYBR Green DNA, 72 h; series mostly up to 28.7 µM
# Procedure, shortened: (§1)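 SYBR Green fluorescence (ex 485 nm, em 535 nm) reports parasite DNA after 72 h compound exposure of infected red cells at 0.3% parasitemia, 2.5% hematocrit; signal normalized to 0.29 uM artemisinin and vehicle wells.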
# ATS189 = assay: as above; conditions: P. falciparum in erythrocytes, SYBR Green DNA, 72 h; series mostly up to 28.7 µM
# Procedure, shortened: as §1
# CP217 = assay: as above; conditions: P. falciparum in erythrocytes, SYBR Green DNA, 72 h; series mostly up to 28.7 µM
# Procedure, shortened: as §1
# CP250 = assay: as above; conditions: P. falciparum in erythrocytes, SYBR Green DNA, 72 h; series mostly up to 28.7 µM
# Procedure, shortened: as §1
# CP256 = assay: as above; conditions: P. falciparum in erythrocytes, SYBR Green DNA, 72 h; series mostly up to 28.7 µM
# Procedure, shortened: as §1
# CP265 = assay: as above; conditions: P. falciparum in erythrocytes, SYBR Green DNA, 72 h; series mostly up to 28.7 µM
# Procedure, shortened: as §1
# CP335 = assay: as above; conditions: P. falciparum in erythrocytes, SYBR Green DNA, 72 h; series mostly up to 28.7 µM
# Procedure, shortened: as §1
# DFO2036 = assay: as above; conditions: P. falciparum in erythrocytes, SYBR Green DNA, 72 h; series mostly up to 28.7 µM
# Procedure, shortened: as §1
# SC27B = assay: as above; conditions: P. falciparum in erythrocytes, SYBR Green DNA, 72 h; series mostly up to 28.7 µM
# Procedure, shortened: as §1
# [1] = S16 Schwann cell PMP22 intronic element beta-lactamase assay (AID 624044; calls by dose curve; note: nearly all actives have a fitted effect of over 15% in size); conditions: S16 rat Schwann cells, PMP22 element beta-lactamase FRET, 24 h
# Procedure, shortened: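 Beta-lactamase reporter under a PMP22 intronic regulatory element in stable S16 rat Schwann cells; 24 h compound exposure. 460 nm blue signal normalized between DMSO (0%) and potassium clavulanate, with 535 nm FRET tracking viability; curves classed by r2 and response.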
# ECU = assay: qHTS profiling for inhibitors of Plasmodium falciparum proliferation (AID 504749); note: nearly all actives have a fitted effect of over 60% in size; note: potency is the fitted concentration of half-maximal effect; conditions: P. falciparum in erythrocytes, SYBR Green DNA, 72 h; series mostly up to 28.7 µM
# Procedure, shortened: as §1
# ICS = assay: as above; conditions: P. falciparum in erythrocytes, SYBR Green DNA, 72 h; series mostly up to 28.7 µM
# Procedure, shortened: as §1
# PAD = assay: as above; conditions: P. falciparum in erythrocytes, SYBR Green DNA, 72 h; series mostly up to 28.7 µM
# Procedure, shortened: as §1
# PC26 = assay: as above; conditions: P. falciparum in erythrocytes, SYBR Green DNA, 72 h; series mostly up to 28.7 µM
# Procedure, shortened: as §1
# TAB109 = assay: as above; conditions: P. falciparum in erythrocytes, SYBR Green DNA, 72 h; series mostly up to 28.7 µM
# Procedure, shortened: as §1
# W2 = assay: as above; conditions: P. falciparum in erythrocytes, SYBR Green DNA, 72 h; series mostly up to 28.7 µM
# Procedure, shortened: as §1
# AA1029 = assay: as above; conditions: P. falciparum in erythrocytes, SYBR Green DNA, 72 h; series mostly up to 28.7 µM
# Procedure, shortened: as §1
# TAB113 = assay: as above; conditions: P. falciparum in erythrocytes, SYBR Green DNA, 72 h; series mostly up to 28.7 µM
# Procedure, shortened: as §1
# AS120 = assay: as above; conditions: P. falciparum in erythrocytes, SYBR Green DNA, 72 h; series mostly up to 28.7 µM
# Procedure, shortened: as §1
# N140 = assay: as above; conditions: P. falciparum in erythrocytes, SYBR Green DNA, 72 h; series mostly up to 28.7 µM
# Procedure, shortened: as §1
# [2] = ratio activity, negative = inhibition: at 38.3 µM (top of the series)
smiles,measurement,setting,value
C[C@@H]1CC2[C@@H]3C[C@H](F)C4=CC(=O)C(Cl)=C[C@]4(C)[C@@]3(F)[C@H](O)C[C@]2(C)[C@@]1(O)C(=O)CO (some centres undefined),Potency,3D7,inactive
same,Potency,ATS189,inactive
same,Potency,CP217,inactive
same,Potency,CP250,inactive
same,Potency,CP256,inactive
same,Potency,CP265,inactive
same,Potency,CP335,inactive
same,Potency,DFO2036,inactive
same,Potency,SC27B,inactive
CC[C@H]1OC(=O)[C@H](C)C(=O)[C@H](C)[C@@H](OC2O[C@H](C)C[C@H](N(C)C)[C@@H]2O)[C@@](C)(OC)C[C@@H](C)C(=O)[C@@H](C)C2N(CCCCn3cnc(-c4cccnc4)c3)C(=O)O[C@@]21C (some centres undefined),Potency,[1]; [2],inactive
same,Potency,CP250,inactive
same,Potency,CP256,inactive
same,Potency,CP265,inactive
same,Potency,DFO2036,inactive
same,Potency,ECU,10 µM (active)
same,Potency,ICS,10 µM (active)
same,Potency,PAD,11.2 µM (active)
same,Potency,PC26,inactive
CCC1OC(=O)C[C@@H](O)[C@H](C)[C@@H](OC2OC(C)CC(N(C)C)C2O)[C@@H](CC=O)C[C@@H](C)C(=O)/C=C/[C@]2(C)OC2C1C (some centres undefined),Potency,CP256,2.24 µM (active)
same,Potency,CP335,1.2 µM (active)
same,Potency,ICS,4.47 µM (active)
same,Potency,TAB109,0.794 µM (active)
same,Potency,W2,1.2 µM (active)
Oc1cc2cc(CCN3CCN(c4nsc5ccccc45)CC3)c(Cl)cc2[nH]1,Potency,[1]; [2],inactive
same,Potency,AA1029,inactive
same,Potency,ATS189,inactive
same,Potency,CP217,inactive
same,Potency,CP256,inactive
same,Potency,CP265,inactive
same,Potency,ECU,inactive
same,Potency,ICS,6.31 µM (active)
same,Potency,SC27B,inactive
same,Potency,TAB113,inactive
CCC(C)C(N)C(=O)O (centres undefined),Potency,3D7,inactive
same,Potency,AA1029,inactive
same,Potency,AS120,inactive
same,Potency,ATS189,inactive
same,Potency,CP217,inactive
same,Potency,CP250,inactive
same,Potency,CP256,inactive
same,Potency,CP265,inactive
same,Potency,CP335,inactive
same,Potency,DFO2036,inactive
same,Potency,ECU,inactive
same,Potency,N140,inactive
same,Potency,PAD,inactive
same,Potency,PC26,inactive
same,Potency,SC27B,inactive
same,Potency,TAB109,inactive
same,Potency,TAB113,inactive
CCCCC(=O)OC1CCC2C3CCc4cc(O)ccc4C3CC[C@]12C (some centres undefined),Potency,[1]; [2],inactive
same,Potency,3D7,inactive
same,Potency,AA1029,inactive
same,Potency,CP217,inactive
same,Potency,CP250,inactive
same,Potency,CP265,inactive
same,Potency,DFO2036,inactive
same,Potency,ECU,inactive
same,Potency,N140,11.2 µM (active)
same,Potency,PC26,inactive
same,Potency,TAB109,inactive
OCC(O)C(O)C(O)C(O)CO (centres undefined),"ratio activity, negative = inhibition",[1]; at 38.3 µM (top of the series),-3.36%
same,"ratio activity, negative = inhibition",[1]; [2],1.06% (active)
same,Potency,3D7,inactive
same,Potency,AA1029,inactive
same,Potency,AS120,inactive
same,Potency,ATS189,inactive
same,Potency,CP217,inactive
same,Potency,CP250,inactive
same,Potency,CP256,inactive
same,Potency,CP265,inactive
same,Potency,CP335,inactive
same,Potency,DFO2036,inactive
same,Potency,ECU,inactive
same,Potency,ICS,inactive
same,Potency,N140,inactive
same,Potency,PAD,inactive
same,Potency,PC26,inactive
same,Potency,SC27B,inactive
same,Potency,TAB109,inactive
same,Potency,TAB113,inactive
same,Potency,W2,inactive
CN(C)CC[C@@](O)(c1ccccc1)c1ccccc1Cl,Potency,AA1029,4.47 µM (active)
same,Potency,AS120,8.91 µM (active)
same,Potency,ATS189,5.62 µM (active)
same,Potency,CP217,12.6 µM (active)
same,Potency,CP256,5.62 µM (active)
same,Potency,CP265,7.08 µM (active)
same,Potency,CP335,7.57 µM (active)
same,Potency,DFO2036,8.91 µM (active)
same,Potency,ECU,7.94 µM (active)
same,Potency,ICS,4.47 µM (active)
same,Potency,N140,4.47 µM (active)
same,Potency,PAD,11.2 µM (active)
same,Potency,PC26,7.57 µM (active)
same,Potency,SC27B,5.62 µM (active)
same,Potency,TAB109,7.08 µM (active)
same,Potency,TAB113,11.2 µM (active)
same,Potency,W2,1.2 µM (active)
Cc1cncc(C(=O)O)[n+]1[O-],Potency,3D7,inactive
same,Potency,CP335,inactive
same,Potency,ICS,inactive
same,Potency,PAD,inactive
same,Potency,PC26,inactive
same,Potency,SC27B,inactive
same,Potency,TAB113,inactive
same,Potency,W2,inactive
C=CCN1CC(C(=O)N(CCCN(C)C)C(=O)NCC)CC2c3cccc4[nH]cc(c34)CC21 (centres undefined),Potency,[1]; [2],inactive
same,Potency,CP250,inactive
same,Potency,CP265,inactive
same,Potency,DFO2036,inactive
same,Potency,ICS,12.6 µM (active)
same,Potency,PC26,inactive
same,Potency,W2,6.01 µM (active)
C[C@H](CN1c2ccccc2Sc2cccnc21)N(C)C,Potency,AA1029,7.94 µM (active)
same,Potency,AS120,11.2 µM (active)
same,Potency,ATS189,5.01 µM (active)
same,Potency,CP335,6.01 µM (active)
same,Potency,ECU,inactive
same,Potency,N140,11.2 µM (active)
same,Potency,SC27B,8.91 µM (active)
same,Potency,TAB109,7.08 µM (active)
same,Potency,TAB113,12.6 µM (active)
same,Potency,W2,1.69 µM (active)
C=C1CCC(O)C/C1=C/C=C1\CCC[C@]2(C)[C@@H]([C@H](C)/C=C/[C@H](C)C(C)C)CC[C@@H]12 (some centres undefined),Potency,[1]; [2],inactive
same,Potency,3D7,inactive
same,Potency,AA1029,inactive
same,Potency,CP335,inactive
same,Potency,PC26,inactive

# From PubChem BioAssay (NCATS)
